# Bioassay records (PubChem)
# A selection: hits, their analogues and other compounds. The true share with any hit is near 2.7%.
# KDM5B inhibitor: inhibitors of human KDM5B histone demethylase; Q9UGL1; KDM5B demethylase, FDH-coupled NADH fluorescence (FDH is formaldehyde dehydrogenase); Potency, µM (doses to about 57.7 µM), most hits filed as inhibitors; hit rate 2.6% among 220,000; AID 1347165; active means well fitted inhibition curve with a large enough effect; inconclusive means small, poorly fitted or top-dose-only effect; inactive means no such curve, though single readings can be large or run the other way; further: potency means the concentration at half of the fitted maximal effect; 0% is about no effect; nearly all actives have a fitted effect of over 70% in size
#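 Coupled FDH/NAD⁺ fluorescence readout. KDM5BΔAP 200 nM final; compound titration, 10 min RT preincubation; substrate mix 12.5 µM H3K4me3, 25 µM 2-OG, 50 µM Fe(II), 100 µM ascorbate, 0.25 mM NAD⁺, 0.25 U/mL FDH; ΔRFU over 30 min.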
# IP6K1 inhibitor: inhibitors of human IP6K1; activity change, % (series mostly up to about 58 µM); hit rate 0.81% among 140,000; AID 1645851; Q92551; IP6K1 kinase, ADP-Glo luminescence, 2 h; stronger effect = lower value; in the data active means activity change below about -25%; further: on the % scale 0 is the no-effect control and ±100 the full control effect
# Target sequence (Q92551 whole entry, looked up): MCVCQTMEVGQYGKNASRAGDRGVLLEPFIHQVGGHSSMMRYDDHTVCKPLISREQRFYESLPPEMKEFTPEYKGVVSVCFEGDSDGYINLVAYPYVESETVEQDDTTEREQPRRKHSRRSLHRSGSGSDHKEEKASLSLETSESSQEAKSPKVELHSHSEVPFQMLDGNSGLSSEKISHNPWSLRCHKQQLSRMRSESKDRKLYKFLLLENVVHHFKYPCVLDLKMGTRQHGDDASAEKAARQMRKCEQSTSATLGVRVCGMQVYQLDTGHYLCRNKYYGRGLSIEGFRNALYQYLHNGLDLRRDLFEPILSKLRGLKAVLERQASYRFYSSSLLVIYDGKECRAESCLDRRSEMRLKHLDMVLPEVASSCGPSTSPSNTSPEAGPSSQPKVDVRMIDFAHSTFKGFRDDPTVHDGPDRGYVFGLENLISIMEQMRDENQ
#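 ADP-Glo luminescence measures ADP made by human IP6K1 during a 2 h RT reaction with ATP/IP6 (mix at 1.3 mM/130 uM); top library doses 57.5 and 19.1 uM final.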
# The depositor's hits bear a star; i = inactive; ? = inconclusive; / = not tested or not shown; ! = not active in a repeat.
SMILES,KDM5B inhibitor,IP6K1 inhibitor
CN(C)C(=O)c1cccn2nccc12,?,8
COCCNC(=O)c1ccc2c(c1)N(C)C(CC(=O)Nc1ccccc1)CO2 (stereo unspecified),32µM*,8
O=C(NCc1cc2n(n1)CCCNC2)c1ccc(Cn2cnnn2)cc1,i,23
O=C(OC1CCCCC1=O)c1ccc(F)cc1Cl (stereo unspecified),i,/
COc1cccc(-c2ccccc2NC(=O)C2CCN(Cc3cc(OC)ccc3O)CC2)c1,16µM*,19
Cc1c(-c2ccccc2F)[nH]c2ccc(CNC(=O)Cn3ccc(=O)[nH]c3=O)cc12,32µM*,-3
CCn1ccc(C(=O)NCC2Cn3cccc3CN2Cc2ccccc2)n1 (stereo unspecified),28µM*,7
Cc1ccc(-c2ccc3nnc(CNC(=O)Cc4ccc(F)cc4)n3n2)cc1C,?,-12
Cc1oc(-c2ccccc2)nc1Cn1cccc(C(F)(F)F)c1=O,i,/
O=C(Nc1ccc(N2CCOCC2)cc1)C1(CCO)CCN(c2ncccn2)C1 (stereo unspecified),22µM*,6
COc1ccc(Nc2cnc3ccc(N(C)Cc4cccnc4)nn23)cc1,?,-12
O=C(NC1CCN(C(=O)c2ccc(-c3cccs3)cc2)CC1)c1ccc(Cl)nc1,/,8
COc1ccccc1-c1ccnc(N[C@H]2CO[C@H]3[C@@H]2OC[C@@H]3NC(=O)COc2ccccc2)n1,22µM*,-4
COc1ccc(-c2cc(-c3ccccc3)nc3c(C)noc23)cc1OC,25µM*,24
Cc1nn(-c2ccccc2)c2c1C(C)N(C1CCCN([S+](=O)([O-])c3c(C)noc3C)C1)C2=O (stereo unspecified),/,1
COc1ccccc1C(=O)Nc1cc(C2CCCC2)nn1C,/,9
Cc1ccc(C)c(NC(=O)CSc2ncc(S(=O)(=O)c3ccc(C)c(Cl)c3)c(=O)[nH]2)c1,i,1
O=C(NCc1ccc(OCC(F)(F)F)cc1)c1cnc2ccccc2n1,i,/
N#CC[C@H](C1CCCC1)n1cc(-c2ncnc3[nH]ccc23)cn1,/,-2
Cc1cc(C)cc(NC(=O)CN(C)S(=O)(=O)c2ccc3[nH]c4c(c3c2)CCCC4)c1,?,16
O=C(CN1C(=O)COc2ccc(S(=O)(=O)NC3CCCC3)cc21)Nc1ccc(F)c(Cl)c1,?,17
Cc1cnc(C2CC2)n1CC1CCN(C(=O)CCCc2ccccc2)CC1,/,11
Cc1cc(C)c(CNC(=O)c2nc(-c3ccc(CO)cc3)cc3c2ccn3C(C)C)c(=O)[nH]1,i,-6
CN(C)C[C@@H]1CN(c2ccccn2)C[C@H]1NC(=O)c1ccoc1,28µM*,9
O=C(NC1CCCCC1)c1cn2cc(-c3ccccc3)sc2n1,/,22
SMILES,KDM5B inhibitor,IP6K1 inhibitor
Cc1ccn(CCC(=O)N[C@@H]2COCC[C@@H]2Oc2cccc(F)c2)n1,i,9
O=C1CC(c2noc(-c3nccc4ccccc34)n2)CN1C1CCCCC1 (stereo unspecified),22µM*,27
CCCCc1ccc(NC(=O)C23CC4CC(CC(C4)C2)C3)cc1,i,/
O=c1[nH]c(=O)n(C2CCCCC2)c(O)c1C1=Nc2ccccc2SC(c2ccccc2)C1 (stereo unspecified),?,-10
Cc1cc(F)ccc1-c1[nH]nc2ncc(-c3c(C)noc3C)nc12,?,4
COC(=O)CNC(=O)c1cc(-c2ccc(Cl)nc2)nc2c1cnn2C,79µM*,1
Cc1cc(F)ccc1-c1[nH]nc2ncc(-c3ccnn3C)nc12,?,8
C=CCOC(=O)C1=C(C)N=C2SC=C(CC(=O)N3CCCC3)N2C1c1ccccc1Cl (stereo unspecified),28µM*,9
O=C(Cc1ccc(-c2ccccc2)cc1)NCCS(=O)(=O)N1CCN(c2ccccc2)CC1,?,-23
Cc1ccc(-n2nc(-c3c(C)nc4scc(CC(=O)Nc5ccc(F)cc5)n4c3=O)cc2C)cc1,28µM*,6
Cc1n[nH]c(C)c1C(N)C(=O)N1CCN(c2ccc3nccn3n2)CC1 (stereo unspecified),28µM*,-4
COc1cc(OC)c(C(=O)N2CCCC[C@H](N(C)C)C2)cc1OC,i,-10
CCc1cccc(NC(=O)c2sc3nc[nH]c(=O)c3c2C)c1,i,18
COc1ccc(-c2nc3cc(NC(=O)COc4ccccc4)ccc3o2)cc1Cl,i,/
Cc1noc(-c2ccn3c(CNC(=O)c4cccc(N(C)C)c4)nnc3c2)n1,?,8
CCCc1cc(=O)oc2c(C)c(OCC(=O)NCc3cccnc3)ccc12,i,/
COCCCn1c(=O)c(C(=O)N2CCN(C(=O)c3ccccc3C)CC2)nc2cccnc21,/,-2
COc1ccc(CNC(=O)[C@@H]2Cc3nc[nH]c3CN2C(=O)NC2CCCCC2)cc1,32µM*,-3
COc1ccc(C(=O)O)cc1S(=O)(=O)NCC(=O)O,i,/
CC(C)n1cnnc1-c1nn(C)c2c1CN(C(=O)c1n[nH]c3ccccc13)CC2,i,-17
Cc1ccc([N+](=O)[O-])cc1S(=O)(=O)N1CCn2cccc2C1c1ccccc1 (stereo unspecified),?,-5
O=C(N[C@H]1CCN2C(=O)c3ccccc3NC(=O)[C@H]12)C1CCCC1,i,7
Cc1nc(CNC(=O)c2ccc3oc(-c4cccc(F)c4)nc3c2)cs1,20µM*,14
Cn1c2c(cc(C(=O)N3CC[C@](C)(O)[C@@H](O)C3)c1=O)CCCC2,?,36
CN1Cc2cccn2CC1CNC(=O)c1ccnn1C (stereo unspecified),22µM*,-1
SMILES,KDM5B inhibitor,IP6K1 inhibitor
COc1ccc(-c2nc3nccc(-c4ccsc4)n3n2)c(OC)c1,18µM*,-4
CCONC(=O)C(C)Sc1cc(Cl)ccc1Cl (stereo unspecified),i,/
COCCNC(=O)c1ccc2c(c1)N(C)C(CC(=O)N1CCNC(=O)C1)CO2 (stereo unspecified),28µM*,12
c1cnc2nc(-c3c[nH]c4ccccc34)[nH]c2c1,35µM*!,0
COCCCNC(=O)C1CC(=O)N(CCc2c[nH]c3ccc(F)cc23)C1 (stereo unspecified),i,/
Cc1ccc(CNC(=O)c2sc3ncnc(N(C)C4CCCCC4)c3c2C)cc1,i,-6
CC(=O)Nc1ccccc1-c1c(C)nn2c1N(Cc1ccccc1)CCC2,i,21
CCC(CC)C(=O)N1CC[C@@H](CC(=O)O)[C@@H](CC2=NCCc3ccc(C)cc32)C1,?,0
CN(CC(=O)N1CCc2c(c(-c3nncn3CC3CC3)nn2C)C1)S(=O)(=O)c1cnc[nH]1,22µM*,-16
CCCc1cc(=O)n2nc(N(C)CC(=O)Nc3ccccc3Br)sc2n1,i,/
O=C(Cc1c[nH]c2ccccc12)N1CCCC2(C1)Nc1cccnc1NC2=NC1CCCC1 (stereo unspecified),?,1
Cc1cc2c(-c3cccnc3)nc(-c3c(C)noc3C)cc2[nH]1,28µM*,-15
Cn1ncc2c(C(=O)NC3CC3)cc(-c3cccnc3)nc21,89µM*,6
O=C(NCCc1ccc(Cl)cc1)c1ccc2nnc(-c3ccc(F)cc3)n2c1,/,6
C#CCNC(=O)c1cc(-c2ccc([S+](C)(=O)[O-])cc2)nc2c1cnn2C,32µM*,-5
COc1cc(NC(=O)CCn2cnc3onc(-c4ccccc4Cl)c3c2=O)cc(OC)c1,i,/
CC1(COc2cccnc2)COc2ccc(C(=O)NCC3CCOCC3)cc2N1 (stereo unspecified),35µM*,1
CCCn1ccc2sc(C)c(C(=O)O)c2c1=O,i,0
COc1ccc(CNC(=O)c2sc(NCCc3ccccc3)nc2C)cc1,i,/
